Experimental data from PubChem BioAssay (NCI).
The panel holds about 83,000 compounds, 20% with a hit somewhere; the sample as a whole holds those more often.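 Note: values are percent growth. 100 is the growth of untreated cells, values between 100 and 0 indicate rising inhibition; between -100 and 0 indicates cell death.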 Unmarked numbers belong to inactive results. Activity calls are given as the source filed them. Rule for the calls: active = growth percent below 10; inactive = the rest.

Key:
Assay in all cases: NCI-60 one-dose screen, 48 h (100 = growth as untreated, 0 = no growth, -100 = all killed)
Conditions in all cases: 10 µM
[1] = tested on: RPMI-8226 leukemia
[2] = tested on: OVCAR-8 ovarian
[3] = tested on: OVCAR-5 ovarian
[4] = tested on: OVCAR-4 ovarian
[5] = tested on: SK-OV-3 ovarian
[6] = tested on: IGROV1 ovarian
[7] = tested on: OVCAR-3 ovarian
[8] = tested on: HS 578T breast
[9] = tested on: NCI/ADR-RES ovarian
[10] = tested on: T-47D breast
[11] = tested on: BT-549 breast
[12] = tested on: MDA-MB-435 melanoma
[13] = tested on: SW-620 colon
[14] = tested on: MCF7 breast
[15] = tested on: HCT-116 colon
[16] = tested on: HCC-2998 colon
[17] = tested on: KM12 colon

Structure (SMILES)	growth [1]	growth [2]	growth [3]	growth [4]	growth [5]	growth [6]	growth [7]	growth [8]	growth [9]	growth [10]	growth [11]	growth [12]	growth [13]	growth [14]	growth [15]	growth [16]	growth [17]
CCOC(=O)C(CSC(c1ccccc1)(c1ccccc1)c1ccccc1)NC(=O)C(CSC(c1ccccc1)(c1ccccc1)c1ccccc1)NC(c1ccccc1)(c1ccccc1)c1ccccc1 (configuration not stated)	105%	95.6%	106%	105%	109%	115%	119%	99.5%	109%	108%	109%	86.1%	104%	95%	108%	113%	111%
COc1cc(-c2cc(/C=C3\C(=O)Nc4cc(Cl)ccc43)[nH]n2)cc(OC)c1OC	-28% (active)	23.9%	65%	19%	74.2%	4.31% (active)	40.6%	12.6%	10.2%	24.9%	47.6%	-0.685% (active)	41.4%	-4.15% (active)	14.2%	70%	9.09% (active)
FC(F)(F)c1ccc2nc(-c3nc(-c4ccccc4)n4ccccc34)[nH]c2c1	51.6%	17.3%	85.6%	-3.4% (active)	52.8%	67.7%	79.1%	103%	44.4%	48.3%	85.9%	87.5%	72%	38.3%	8.85% (active)	82.6%	52.4%
COc1ccc(-c2nn(-c3cccc(NC(=O)c4cccc(C(F)(F)F)c4)c3)cc2-c2ccncc2)cc1Cl	6.49% (active)	33%	55.8%	60.7%	37.8%	42.4%	11.9%	24.9%	15.2%	18.6%	35%	-67.9% (active)	36%	9.92% (active)	14.5%	33.6%	15.4%
Cc1ccc(S(=O)(=O)Oc2ccc3c4c(c(=O)oc3c2)CCCCC4)cc1	24%	63.1%	93.5%	51.3%	93.1%	82.1%	75.1%	79.7%	53.2%	33.4%	47.3%	57%	30.2%	50.5%	36.7%	51.4%	35.3%
CN(C)CC(O)c1ccc2cc(Br)c3ccccc3c2c1 (configuration not stated)	56.1%	79.7%	68.4%	84.9%	95.4%	22.5%	81%	74.9%	59.7%	69.4%	75.8%	42.4%	63.7%	35.1%	41.2%	25.8%	48.6%
COc1ccc(-c2nc3sc(-c4ccc(OC)cc4)c(-c4ccc(OC)cc4)n3c2/C=C/c2ccc(C(C)C)cc2)cc1	97.4%	97%	94.6%	90.8%	97.4%	111%	100%	89.4%	106%	97.2%	98.6%	98.7%	99.7%	90.4%	94.4%	111%	102%
CCCCCCCCCCCCCCCC(=O)OC1[C@@H](OC(=O)CCCCCCCCCCCCCCC)[C@@H](C(=O)N[C@@H](CCCCN)C(=O)OC)O[C@H]1n1cnc2c(=O)[nH]c(NC(=O)C(C)C)nc21 (some centres not stated)	92.5%	87%	108%	120%	99.4%	91.8%	105%	107%	102%	88.2%	105%	99.6%	104%	96.4%	85.4%	101%	95%
COc1ccc(-c2nn(-c3cccc(NC(=O)Nc4cccc(C(F)(F)F)c4)c3)cc2-c2ccncc2)cc1Cl	-11% (active)	-4.63% (active)	56.1%	18.1%	20.4%	14.5%	3.89% (active)	32.5%	0.659% (active)	-6.95% (active)	8.32% (active)	-35.8% (active)	17.4%	5.79% (active)	9.6% (active)	30.5%	0.879% (active)
Cc1cc(=O)[nH]c(N/N=C/c2ccccc2O)n1	68.6%	83.3%	95.2%	22.4%	78.3%	59.6%	6.7% (active)	104%	16.3%	48.7%	101%	72.1%	56.5%	4.95% (active)	8.06% (active)	54.3%	51.2%
COc1cc(Cl)cc(-c2nn(-c3cccc(NC(=O)c4ccc(N5CCOCC5)c(C(F)(F)F)c4)c3)cc2-c2ccncc2)c1	25.2%	42.1%	78.4%	67.9%	75.7%	96.5%	69.4%	40.7%	46.1%	49.2%	73%	63.4%	69.2%	45.3%	47.7%	52.3%	38.4%
CC(=O)c1cc(Cl)ccc1O	105%	109%	94.3%	120%	111%	116%	102%	104%	104%	99.7%	105%	101%	95.9%	105%	102%	97.4%	96.2%
O=C1/C(=C/c2ccc([N+](=O)[O-])s2)Oc2ccccc21	0.673% (active)	2.43% (active)	-56.7% (active)	-86.7% (active)	12.3%	-72.5% (active)	-60.8% (active)	25.7%	12.3%	2.78% (active)	-83.2% (active)	-58.1% (active)	-61.3% (active)	1.53% (active)	-45.4% (active)	-71.4% (active)	-58.9% (active)
Cn1c([N+](=O)[O-])cnc1/C=C1\Oc2ccc(Cl)cc2C1=O	0.916% (active)	-17.3% (active)	-20.4% (active)	-4.09% (active)	-10.2% (active)	-19.3% (active)	-26.8% (active)	-24.1% (active)	2.61% (active)	78.1%	-35.7% (active)	-62.7% (active)	-61.6% (active)	1.32% (active)	-46.6% (active)	-58.6% (active)	-37% (active)
COc1cc(Cl)cc(-c2nn(-c3cccc(NC(=O)Nc4ccc(Cl)c(C(F)(F)F)c4)c3)cc2-c2ccncc2)c1	-29.1% (active)	8.71% (active)	19.2%	16.6%	12%	30.2%	-22.6% (active)	14.6%	6.07% (active)	8.1% (active)	9.81% (active)	-16.8% (active)	12.7%	2.57% (active)	3.39% (active)	18.1%	9.1% (active)
CN(C)c1ccc(N=C2C=CC(=O)c3ccccc32)cc1	65.4%	76.3%	88%	71.5%	95.4%	88.6%	23.8%	95.6%	85.5%	81.3%	94.5%	-87% (active)	93.3%	53.1%	78.4%	67.3%	54.8%
